Screening data deposited in PubChem BioAssay by National Center for Advancing Translational Sciences (NCATS).
KCNH2 3.1 block – blocks the human KCNH2 3.1 channel isoform. U2OS KCNH2 3.1, thallium flux FluxOr; hits give low values. activity change, % (tested at about 1.8 µM). 340,000 compounds, 0.95% hits;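 active = maximum activity change below -70%; inconclusive = maximum activity change from -70% to -50%; inactive = maximum activity change above -50%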;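 note: thallium influx rate constant from kinetic fluorescence after stimulation buffer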
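Normalized rate constant (relative to positive and negative DMSO controls) derived from a 2 min kinetic fluorescence read after stimulation; U2OS cells expressing the 3.1 isoform via virus at 1.77 x 10^8 /mL.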
PTAP TSG101 blk – blocks PTAP/TSG101 interaction to inhibit HIV-1 budding; Fluorescence polarization, FITC-PTAP peptide / Tsg101 binding; Potency, µM (highest dose often 115 µM), usual class: inhibitors; Q99816; 340,000 tested, under 10 active; AID 493005; active = well fitted inhibition curve with a large enough effect in the main read-out, with a control signal flat, not every such curve was filed as active; inconclusive = small, poorly fitted or top-dose-only effect, or effect the other way, or a change in a side signal; inactive = no such curve, though single readings can be large or run the other way
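FP read-out: FITC-PTAP peptide, 50 nM final, binding Tsg101 binding domain, 10 uM final; 20 min, r.t.; 10 mM HEPES pH 7.5, 0.15 M NaCl, 0.01% Tween 20, 3 mM EDTA, 0.1 mM TCEP.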
hERG WT inh – inhibitors of human wildtype KCNH2 potassium channel | activity change, % at 1.84 µM | AID 720551 | U2OS, BacMam KCNH2, thallium flux FluxOr; hits give low values | 340,000 compounds, 0.37% hits | Q12809;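 active = maximum activity change below -70%; inconclusive = maximum activity change between -70% and -50%; inactive = maximum activity change above -50%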
Target sequence (Q12809 whole entry, looked up): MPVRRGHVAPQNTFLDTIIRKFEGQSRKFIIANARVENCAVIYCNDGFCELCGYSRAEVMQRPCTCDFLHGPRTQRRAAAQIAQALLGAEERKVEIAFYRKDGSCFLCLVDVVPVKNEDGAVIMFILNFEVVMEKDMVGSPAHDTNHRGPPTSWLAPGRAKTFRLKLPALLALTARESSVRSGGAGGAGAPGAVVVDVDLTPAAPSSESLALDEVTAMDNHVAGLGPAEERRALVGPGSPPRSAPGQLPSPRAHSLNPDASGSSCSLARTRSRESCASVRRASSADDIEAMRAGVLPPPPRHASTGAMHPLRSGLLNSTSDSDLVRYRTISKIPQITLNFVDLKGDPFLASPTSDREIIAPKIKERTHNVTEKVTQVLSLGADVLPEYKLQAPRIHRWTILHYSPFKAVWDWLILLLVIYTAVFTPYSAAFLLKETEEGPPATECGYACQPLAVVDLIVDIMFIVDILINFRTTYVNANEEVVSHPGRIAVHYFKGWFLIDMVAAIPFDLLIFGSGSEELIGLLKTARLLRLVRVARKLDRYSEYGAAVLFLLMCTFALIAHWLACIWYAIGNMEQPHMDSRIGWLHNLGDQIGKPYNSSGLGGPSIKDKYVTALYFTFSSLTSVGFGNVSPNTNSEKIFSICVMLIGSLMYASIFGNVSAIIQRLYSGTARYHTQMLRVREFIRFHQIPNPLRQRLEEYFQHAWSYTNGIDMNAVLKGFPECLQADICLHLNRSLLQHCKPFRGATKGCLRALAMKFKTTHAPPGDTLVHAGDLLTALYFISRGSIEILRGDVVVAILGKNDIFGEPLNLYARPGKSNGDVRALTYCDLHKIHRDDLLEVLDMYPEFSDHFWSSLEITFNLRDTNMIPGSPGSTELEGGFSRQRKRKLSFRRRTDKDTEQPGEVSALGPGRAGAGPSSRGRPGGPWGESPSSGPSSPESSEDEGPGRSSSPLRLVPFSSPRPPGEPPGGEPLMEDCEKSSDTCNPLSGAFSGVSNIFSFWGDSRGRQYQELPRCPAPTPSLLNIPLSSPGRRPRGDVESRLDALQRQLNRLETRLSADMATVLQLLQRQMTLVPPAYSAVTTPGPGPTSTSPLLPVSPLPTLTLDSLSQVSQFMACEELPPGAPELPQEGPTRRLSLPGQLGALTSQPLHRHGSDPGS
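U2OS cells transduced with wild-type KCNH2 virus are loaded with FluxOr dye for 45 min, and thallium flux is measured in kinetic reads before and after stimulation buffer. Rate constants are normalized to DMSO controls.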
Tb PFK inh – inhibitors of T. brucei phosphofructokinase; AID 485367; Potency, µM (highest dose often 57.5 µM), actives largely listed as inhibitors; T. brucei PFK, ADP-Glo luminescence; O15648; 330,000 compounds, 0.17% hits; active = well fitted inhibition curve with a large enough effect; inconclusive = small, poorly fitted or top-dose-only effect, or effect the other way; note: nearly all actives have a fitted effect of over 60% in size
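ADP-Glo luminescence quantified ADP after 45 min at room temperature, with 1.25 nM T. brucei PFK, 0.1 mM ATP and 0.5 mM fructose-6-phosphate in pH 8.0 TEA buffer. qHTS titrations up to 57 µM; curves classified by quality.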
Of the large screens only hits and unclear results are named; the others gave an inactive call. An excerpt weighted towards active compounds, which were near 1.2% of everything screened.

O=C(CN1CCC(n2nnc3cc(C(F)(F)F)ccc32)CC1)Nc1ccc2c(c1)CCC2	KCNH2 3.1 block -78
COC(=O)c1cc(S(=O)(=O)N(C)C2CCCCC2)c[nH]1	KCNH2 3.1 block -120
Cc1cccc(NC(=O)Cn2cnc3c(cnn3-c3ccc(F)cc3)c2=O)c1C	none
C=CCOc1ccccc1C1C2=C(CC(C)(C)CC2=O)Nc2c1c(=O)n(C)c(=O)n2C (stereo not drawn)	KCNH2 3.1 block -178
Cc1ccc(NC(=O)C2CCN(S(=O)(=O)c3ccc(F)cc3)CC2)cc1	none
Cc1ccc2nc(NC(=O)C3CCN(S(=O)(=O)c4cccs4)CC3)sc2c1	KCNH2 3.1 block -80
O=c1c2cc(NC(=S)NCCCN3CCC(Cc4ccccc4)CC3)ccc2nc2n1CCCCC2	KCNH2 3.1 block -72.2
COc1ccccc1C(=O)Nc1ccnn1C1CCN(Cc2cn(C)c3ccccc23)CC1	KCNH2 3.1 block -77
O=C(C1CCCN(c2ncnc3c2nc2n3CCCCC2)C1)N1CCN(c2cccc(Cl)c2)CC1 (stereo not drawn)	KCNH2 3.1 block -139
N=c1c2c(n(Cc3ccc(Cl)c(Cl)c3)c3c1CCC3)CCCC2	none
CC(OC(=O)c1ccc(F)c(S(=O)(=O)N2CCOCC2)c1)C(=O)NC1CCCC1 (stereo not drawn)	none
CCCCCCN1C[C@H](O)[C@@H](n2cc(C3CC3)nn2)C[C@@H]1c1ccc(OC)cc1	KCNH2 3.1 block -117, hERG WT inh inconclusive (no result: PTAP TSG101 blk, Tb PFK inh)
O=C(c1cc(COc2c(F)cccc2F)on1)N1CCN(C2CCCCC2)C(=O)C1	none
C=CCN1C(=O)c2ccc(C(=O)N(CC)CC(=O)Nc3c(F)cccc3F)cc2C1=O	none
COCCCNS(=O)(=O)c1ccc2c3c(cccc13)C(=O)S2	KCNH2 3.1 block -137.7, hERG WT inh -131.6
Clc1cccc(CNCCCSc2ncccn2)c1Cl	KCNH2 3.1 block -94
COCCNC(=O)c1ccccc1NC(=O)CN(c1ccc2c(c1)OCO2)S(C)(=O)=O	none
COc1cccc(C2NC(=O)NC(C)=C2C(=O)OCC2CCCCC2)c1 (stereo not drawn)	none
N/C(=N\OC(=O)c1ccc2c(c1)OCO2)c1cccc([N+](=O)[O-])c1	none
Cc1ccccc1C1c2[nH]c3ccccc3c2CCN1Cc1cccn1-c1ncccn1 (stereo not drawn)	none
NC(=O)c1nsc(C(=O)N(c2cccc(F)c2)C(C(=O)NC2CCCC2)c2ccco2)c1N (stereo not drawn)	none
O=C(CN1CCN(S(=O)(=O)c2ccc(Br)cc2)CC1)Nc1ccc(F)cc1F	KCNH2 3.1 block -92.0
Cc1cc(C)c(S(=O)(=O)c2ccc(Cl)cc2)c(Cl)n1	none
O=C(CN1CCN(C(=O)CNC(=O)c2ccc(-c3ccccc3)cc2)CC1)Nc1ccccc1Cl	KCNH2 3.1 block -84 (no result: PTAP TSG101 blk, Tb PFK inh)
N#Cc1ccc(C(=O)Nc2nc(SCc3ccc(Cl)cc3)n[nH]2)cc1	none
CCOc1ccc(OCCC(=O)N(CCOC)c2c(N)n(Cc3ccccc3)c(=O)[nH]c2=O)cc1	none (no result: Tb PFK inh)
NC(=O)C1CCN(CC(=O)Nc2ccccc2Sc2ccc(Cl)cc2)CC1	none
CCNc1nc(NCC)nc(N(C#N)CCOc2ccccc2)n1	none
Cc1cccc(S(=O)(=O)N(C)C[C@@H]2OCc3cnnn3CCCC(=O)N([C@@H](C)CO)C[C@@H]2C)c1	none (no result: PTAP TSG101 blk, Tb PFK inh)
COCCN(C(=O)CSc1nc2ccccc2o1)c1c(N)n(Cc2ccccc2)c(=O)[nH]c1=O	none
O=C(Cc1ccc(F)cc1)NC1CCCCCC1	KCNH2 3.1 block -87
CN1CCN(/N=C/c2ccc(N(c3ccccc3)c3ccccc3)cc2)CC1	KCNH2 3.1 block -72.4
COc1ccc(CNC(=O)C2(CC3CC(c4ccccc4)=NO3)CCN(C(=O)Cc3ccc(F)cc3)CC2)cc1 (stereo not drawn)	KCNH2 3.1 block -72.0 (no result: Tb PFK inh)
Cc1ccc(S(=O)(=O)NCC(=O)N(CCc2ccccc2)CC(=O)NCc2ccco2)cc1	hERG WT inh -74.8
O=C(CN1CCCC1)Nc1ccccc1Sc1ccc(Cl)cc1	KCNH2 3.1 block -90
COc1ccc(-n2c(SCC(=O)Nc3ccccc3)nnc2-c2ccoc2C)cc1	KCNH2 3.1 block -105 (no result: Tb PFK inh)
CC(C)c1nnc(NC(=O)CCC2CCCCC2)s1	none
Cc1ccc(NC(=O)c2nc[nH]c2C(=O)N2CCC(C)CC2)cc1	KCNH2 3.1 block -134.2
CC(C)CC(NC(N)=O)C(=O)NCCc1ccc(Cl)cc1 (stereo not drawn)	none
